Test results: PubChem BioAssay (NCATS)
Records with an inconclusive call do not appear. Active and inactive are the calls of the source. Calls come from the whole dose curve; as a rule, active = well fitted cell-killing curve with a large enough effect; inconclusive = small, poorly fitted or top-dose-only effect, or effect the other way; inactive = flat fitted curve, though single readings scatter. Where a SMILES comes first, the peptide text is derived from it.

What was measured:
Test in all cases: Primary qHTS to identify gynecologic anti-cancer compounds using libraries of approved drugs and bioactive compounds (AID 1345084); note: nearly all actives have a fitted effect of over 55% in size
C33A = details: Gynecologic cancer cell panel viability, ATPlite luminescence, 48 h; series mostly up to 57.5 µM
Summary of the method: (§1)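 Cell viability after 48 h drug treatment, ATPlite luminescence readout; five doses.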

CASKI = details: Gynecologic cancer cell panel viability, ATPlite luminescence, 48 h; series mostly up to 57.5 µM
Summary of the method: as §1

Es-2 = details: Gynecologic cancer cell panel viability, ATPlite luminescence, 48 h; series mostly up to 57.5 µM
Summary of the method: as §1

HeLa = details: Gynecologic cancer cell panel viability, ATPlite luminescence, 48 h; series mostly up to 57.5 µM
Summary of the method: as §1

Hek293T = details: Gynecologic cancer cell panel viability, ATPlite luminescence, 48 h, control line for the selectivity index; series mostly up to 57.5 µM
Summary of the method: as §1

JEG-3 = details: Gynecologic cancer cell panel viability, ATPlite luminescence, 48 h; series mostly up to 57.5 µM
Summary of the method: as §1

OV90 = details: Gynecologic cancer cell panel viability, ATPlite luminescence, 48 h; series mostly up to 57.5 µM
Summary of the method: as §1

PA-1 = details: Gynecologic cancer cell panel viability, ATPlite luminescence, 48 h; series mostly up to 57.5 µM
Summary of the method: as §1

SKOV3 = details: Gynecologic cancer cell panel viability, ATPlite luminescence, 48 h; series mostly up to 57.5 µM
Summary of the method: as §1

Tov-21-G = details: Gynecologic cancer cell panel viability, ATPlite luminescence, 48 h; series mostly up to 57.5 µM
Summary of the method: as §1

Tov112D = details: Gynecologic cancer cell panel viability, ATPlite luminescence, 48 h; series mostly up to 57.5 µM
Summary of the method: as §1

CAOV3 = details: Gynecologic cancer cell panel viability, ATPlite luminescence, 48 h; series mostly up to 57.5 µM
Summary of the method: as §1
% is set by controls: 0 for no effect and ±100 for the full control effect.

CC1CCC2(C(=O)OC3OC(CO)C(O)C(O)C3O)CCC3(C)C(=CCC4C5(C)CCC(O)C(C)(CO)C5CCC43C)C2C1(C)O (stereo not drawn)
inactive: Potency (C33A) | outcome (CASKI) | Potency (Es-2) | Potency (HeLa) | Potency (Hek293T) | Potency (JEG-3) | Potency (OV90) | Potency (PA-1) | Potency (SKOV3) | Potency (Tov-21-G) | Potency (Tov112D)

C/C=C(\C)C(=O)OC1C2(O)CC3=C4CC(=O)OC(c5ccoc5)C4(C)CCC3C(C)(C2=O)C(C(OC(C)=O)C(=O)OC)C1(C)C (stereo not drawn)
inactive: Potency (C33A) | Potency (CAOV3) | Potency (Es-2) | Potency (HeLa) | Potency (Hek293T) | Potency (JEG-3) | Potency (OV90) | Potency (PA-1) | Potency (SKOV3) | Potency (Tov-21-G) | Potency (Tov112D)

C=CC(C)(CCC=C(C)C)O[C@@H]1O[C@H](CO)[C@@H](O)[C@H](O)[C@H]1O (stereo partly drawn)
inactive: Potency (C33A) | outcome (CASKI) | Potency (Es-2) | Potency (HeLa) | Potency (Hek293T) | Potency (JEG-3) | Potency (OV90) | Potency (PA-1) | Potency (SKOV3) | Potency (Tov-21-G) | Potency (Tov112D)

CC1(C)OC(=O)CC(O)C2(C)C1CC(=O)C1(C)C2C(O)CC2(C)C(c3ccoc3)OC(=O)C3OC321 (stereo not drawn)
inactive: Potency (C33A) | outcome (CASKI) | Potency (Es-2) | Potency (HeLa) | Potency (Hek293T) | Potency (JEG-3) | Potency (OV90) | Potency (PA-1) | Potency (SKOV3) | Potency (Tov-21-G) | Potency (Tov112D)

CC(=O)NC(Cc1ccccc1)C(=O)NC(C(=O)O)C(C)C (stereo not drawn) (Ac-Phe-Val-OH; configuration not given here)
inactive: Potency (C33A) | Potency (CAOV3) | Potency (Es-2) | Potency (HeLa) | Potency (Hek293T) | Potency (JEG-3) | Potency (OV90) | Potency (PA-1) | Potency (SKOV3) | Potency (Tov-21-G) | Potency (Tov112D)

C/C=C(/C)C(=O)OC1CC(C)(C)CC2C3=CCC4C5(C)CCC(OC6OC(C)C(OC7OC(C(=O)O)C(O)C(OC8OC(CO)C(O)C(O)C8OC8OC(CO)C(O)C(O)C8O)C7O)C(O)C6O)C(C)(C)C5CCC4(C)C3(C)C(OC(=O)/C=C/C=C/C=C/CCC)C(OC(C)=O)C12CO (stereo not drawn)
inactive: activity change, negative = cytotoxicity (C33A) -5.83% [at 6.55 µM] | activity change, negative = cytotoxicity (CASKI) -6.51% [at 6.55 µM] | activity change, negative = cytotoxicity (Es-2) 13.9% [at 6.55 µM] | activity change, negative = cytotoxicity (HeLa) 0% [at 6.55 µM] | activity change, negative = cytotoxicity (Hek293T) -3.11% [at 6.55 µM] | activity change, negative = cytotoxicity (JEG-3) -5.73% [at 6.55 µM] | activity change, negative = cytotoxicity (OV90) -14.1% [at 6.55 µM] | activity change, negative = cytotoxicity (PA-1) -0.509% [at 6.55 µM] | activity change, negative = cytotoxicity (SKOV3) -20.2% [at 6.55 µM] | activity change, negative = cytotoxicity (Tov-21-G) -0.72% [at 6.55 µM] | activity change, negative = cytotoxicity (Tov112D) 1.97% [at 6.55 µM]

O=C(O)CCc1cc2ccoc2cc1O[C@@H]1O[C@H](CO)[C@@H](O)[C@H](O)[C@H]1O
inactive: Potency (C33A) | Potency (CAOV3) | Potency (Es-2) | Potency (HeLa) | Potency (Hek293T) | Potency (JEG-3) | Potency (OV90) | Potency (SKOV3) | Potency (Tov-21-G) | Potency (Tov112D)

C=CC(C)(C)C12Nc3c(ccc4c3OC(C)(C)C=C4)C1(O)CC1C(=O)N3CCCC3C(=O)N12 (stereo not drawn)
inactive: Potency (C33A) | outcome (CASKI) | Potency (Es-2) | Potency (HeLa) | Potency (Hek293T) | Potency (JEG-3) | Potency (OV90) | Potency (PA-1) | Potency (SKOV3) | Potency (Tov-21-G) | Potency (Tov112D)

Nc1nc(COC(=O)c2ccc([N+](=O)[O-])cc2)nc(Nc2ccccc2)n1
inactive: Potency (C33A) | outcome (CASKI) | Potency (Es-2) | Potency (HeLa) | Potency (Hek293T) | Potency (JEG-3) | Potency (OV90) | Potency (PA-1) | Potency (SKOV3) | Potency (Tov-21-G) | Potency (Tov112D)

COc1cccc(CN(C(=O)CC(C)(C)C)C2CC(C(=O)N3CCNCC3)N(Cc3ccc4c(c3)OCO4)C2)c1 (stereo not drawn)
inactive: Potency (C33A) | outcome (CASKI) | Potency (Es-2) | Potency (HeLa) | Potency (Hek293T) | Potency (JEG-3) | Potency (OV90) | Potency (PA-1) | Potency (SKOV3) | Potency (Tov-21-G) | Potency (Tov112D)

CC(=O)OC1CCC2(C)C(CCC3(C)C2CC=C2C4CC(C)(C)CCC4(C)CCC23C)C1(C)C(=O)O (stereo not drawn)
inactive: Potency (C33A) | outcome (CASKI) | Potency (Es-2) | Potency (HeLa) | Potency (Hek293T) | Potency (JEG-3) | Potency (OV90) | Potency (PA-1) | Potency (SKOV3) | Potency (Tov-21-G) | Potency (Tov112D)

C[C@H]1[C@H](C)CC[C@]2(C(=O)O)CC[C@]3(C(=O)O)C(=CCC4[C@@]5(C)CC[C@H](O[C@@H]6O[C@@H](C)[C@H](O)[C@@H](O)[C@H]6O)C(C)(C)C5CC[C@]43C)[C@H]12 (stereo partly drawn)
inactive: Potency (C33A) | Potency (CAOV3) | Potency (Es-2) | Potency (HeLa) | Potency (Hek293T) | Potency (JEG-3) | Potency (OV90) | Potency (PA-1) | Potency (SKOV3) | Potency (Tov-21-G) | Potency (Tov112D)

CC(=O)NC(C(=O)OC1CCC(C)(C)C2CC=C3C(=O)OCC3C12C)C(C)C (stereo not drawn)
inactive: Potency (C33A) | outcome (CASKI) | Potency (Es-2) | Potency (HeLa) | Potency (Hek293T) | Potency (JEG-3) | Potency (OV90) | Potency (PA-1) | Potency (SKOV3) | Potency (Tov-21-G) | Potency (Tov112D)

C=C1C(=O)O[C@@H]2/C=C(\C)CC/C=C(\C(=O)O[C@@H]3O[C@H](CO)[C@@H](O)[C@H](O)[C@H]3O)CC[C@@H]12
inactive: Potency (C33A) | Potency (CAOV3) | Potency (Es-2) | Potency (HeLa) | Potency (JEG-3) | Potency (OV90) | Potency (PA-1) | Potency (SKOV3) | Potency (Tov-21-G) | Potency (Tov112D)

COC1CC(O[C@H]2CC[C@@]3(C)C(=CC[C@]4(O)C3[C@H](O)[C@@H](O)[C@]3(C)[C@@H]([C@H](C)O)CC[C@@]34O)C2)OC(C)C1OC1CC(OC)C(OC2CC(OC)C(OC3OC(C)C(OC4OC(CO)C(O)C(O)C4O)C(OC)C3O)C(C)O2)C(C)O1 (stereo partly drawn)
inactive: activity change, negative = cytotoxicity (C33A) 15.5% [at 11.6 µM] | activity change, negative = cytotoxicity (CASKI) 17.9% [at 11.6 µM] | activity change, negative = cytotoxicity (Es-2) 5.18% [at 11.6 µM] | activity change, negative = cytotoxicity (HeLa) -0.017% [at 11.6 µM] | activity change, negative = cytotoxicity (Hek293T) 8.49% [at 11.6 µM] | activity change, negative = cytotoxicity (JEG-3) -0.832% [at 11.6 µM] | activity change, negative = cytotoxicity (OV90) -7.88% [at 11.6 µM] | activity change, negative = cytotoxicity (PA-1) -4.49% [at 11.6 µM] | activity change, negative = cytotoxicity (SKOV3) 1.02% [at 11.6 µM] | activity change, negative = cytotoxicity (Tov-21-G) -0.0649% [at 11.6 µM] | activity change, negative = cytotoxicity (Tov112D) 1.61% [at 11.6 µM]
